PBM binding z-score data for 40 sequences are collected here from the supplement of paper PMC6555819.

The assay relates to THRa homodimer (NR concentration 90 nM). In words: PBM binding z-score (relative to random genomic background probes); higher = stronger binding; sequences stand for … in GC…GCGATTGACAGCGTAGAATGAAGG
The method, boiled down:
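Ligand-free nuclear receptor dimers were bound for 1 h to custom Agilent 4×180K protein-binding microarrays. Detection used antibodies against each partner (one per run). Binding z-scores rest on regression-normalized fluorescence, with random background probes as the reference.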
AATATTAGTTGAGACGAGGGCAACCGATAGGTTG: the PBM binding z-score amounted to 0.504.
The figure for TCGAGTAGGTTAGGGTCATTCAGAATGGCGTCGA is 2.62.
TAGCCTAGGTAATTCAGGGGCCAGTATAGAAAGC registered a PBM binding z-score of -0.13.
On to CAAACTAGGTCAAGGTCGAAGTCGGTTTGTGCCA, for which the PBM binding z-score stood at 2.45.
Sequence AATACACGGTCATCGTAGGCCAGAGTACGCACAG displayed a PBM binding z-score of -0.0649.
The sequence CGGACTAGGTCAAGGACAGTGAATCTCCGCACGC showed a PBM binding z-score of 2.06.
The figure for CATACAGGGTCAGCTACGCCAGAGTAGGGACGGC is 0.834; for AGAACGAGGGCGCGCTGAGTTGATAGCAGAGTAG it is -0.623.
In turn, CGTCAAAGTTCAACTAGGGTAACGTAAAGCACGC yielded a PBM binding z-score of 0.583.
GCTCGGAGGAAAAGGTCAGAGCTTTGTCCGTAGA displayed a PBM binding z-score of -0.291.
For CCTTACGTGTCAAGGTTATAGCACGGGTGGTACG, the PBM binding z-score amounted to 0.906.
In turn, CCTCCTAGGTCAATGGTCAGCTAAAGCAGCTCGC yielded a PBM binding z-score of 1.17.
In turn, CCGACTGGGGCATAAAGGTTACCATACCATCCGG gave a PBM binding z-score of -0.376.
The figure for TCTGCTAGGTCAGTTGGTCAGCTACCGAGCTGCC is -0.00528; for GCTTGTAGATCAGGGTTAAGAAAGACTAAGCTAA it is -0.435.
Take TGATATAGGTAATACAGGTGAAAGTCGGCATCTA: the PBM binding z-score came out at 0.267.
The figure for TCTTGTAGATCAGCATGTTAAGAAAGCTGGCCAA is -0.975; for CGAACTAGGTTATTGACAGGACAGTGAATAGTAA it is -0.0792.
As to ATCGAAAGGTCGACGAGGTGACTATACACCGTTT, the PBM binding z-score worked out at 1.27.
On to GCTGCTAGGTCAGGGTGGTCAGCTAACGGGTACG, for which the PBM binding z-score turned out to be 0.797.
ACTAGCAGGCCCAGTTTGGGTCACTCAAACAAAG yielded a PBM binding z-score of 0.659.
Then AGAATGAGGTTACCAAATATCAGGGAAACGCTTG, with 0.824.
On to ACTCGGAGGACAAAGGTCAGAGCAACGCCAGTGA, for which the PBM binding z-score stood at 0.599.
Sequence GCTGCTAGGTCAACTGATTGTCAGCTAAAGCTCG yielded a PBM binding z-score of 0.691.
In turn, GCGACTGGGGCAAAGCAAGTTACCATAAGGTTGG showed a PBM binding z-score of -0.346.
Turning to AGAATGAGGTTAATAAGATCAGGGAATTGCGGTC, the PBM binding z-score is 0.762.
The sequence ATCCCTAGGTAAAGATAGTTCAGTGAATGCAAAT showed a PBM binding z-score of 0.169.
On to CTTCGGAGGACAGAAGGTCAGAGCTGTCCGCTTT, for which the PBM binding z-score was -0.137.
Regarding CCAGACAGGTGTAAGGTAACTCAGTCTGGTACGC, the PBM binding z-score stood at 1.21.
The figure for CAAACTAGGTCCAGGTCAAAGTCGGTTTGTGCCA is 2.79; for CCTAGTTGGTCGAGGTCACACACGCTATAGGTAC it is 4.15; for TCTTGTTGATCAGCAGGTTAAGAAAGCTGGCCAA it is -0.779.
CGTCAAAGTTCAAGATAACGTAACAGAAAGCAGC: the PBM binding z-score is -0.18.
As for CAAACTAGGCCAAAGGTCAAAGTCGAGCCAACCA, the PBM binding z-score was determined as 0.417.
On to TCTCGGAGGACACGAAAGGTCGGAGCTCGACATC, for which the PBM binding z-score stood at 0.464.
Sequence CGTCCAAGGTCTGCAGGTCAGTGAAAGCGACGTG gave a PBM binding z-score of -0.0329.
For CCAGACAGGTGGAAGGTAACTCAGTCTGGTACGC, the PBM binding z-score is -0.144.
For ACAGACAGGAGATGAAGGTAACTCAGGCTATCAT, the PBM binding z-score was 0.773.
Then CCAGACAGGCGAAAGGTAACTCAGTCTGGTACGC, with -0.896.
The sequence CGTCCAAGGTCAATGCTAGGTCAGTGTAAGCATT displayed a PBM binding z-score of 2.75.
